Results published in ChEMBL document CHEMBL1157539, “Thousands of chemical starting points for antimalarial lead identification” (Nature, 2010).

Key:
Format in all cases: functional
Plasmodium falciparum [1] = assay: GSK_TCMDC: Inhibition of Plasmodium falciparum 3D7 in whole red blood cells, using parasite LDH activity as an index of growth. Test compounds present at 2uM
Plasmodium falciparum [2] = assay: GSK_TCMDC: Inhibition of Plasmodium falciparum Dd2 in whole red blood cells, using parasite LDH activity as an index of growth. Test compounds present at 2uM
HepG2 = assay: GSK_TCMDC: Percent inhibition of human HepG2 cell line. Test compounds present at 10uM.

Compound | Inhibition (Plasmodium falciparum [1]) | Inhibition (Plasmodium falciparum [2]) | Inhibition (HepG2)
Cc1cc(N[C@@H](Cc2ccccc2)C(=O)NCc2cccc(F)c2)nc(NCC2CCCCC2)n1.O=C(O)C(F)(F)F | 100% | 42% | 43%
CCc1ccc(OCc2ccccc2C(=O)Nc2ccc3nc(C)cc(N)c3c2)cc1.Cl | 99% | 74% | 98%
Cl.O=c1cc(NCCCNCc2ccc(Cl)c(Cl)c2)[nH]c2ccc(C(F)(F)F)cc12 | 100% | 68% | 10%
COc1ccc(Nc2nc(=Nc3ccccc3)nc(NN=Cc3cc(Cl)ccc3O)[nH]2)cc1 | 100% | 10% | 55%
Cc1[nH]c(C)c(-c2ccc(-c3cccc(C(F)(F)F)c3)nc2)c(=O)c1Br | 97% | 96% | 28%
O=[N+]([O-])c1ccccc1/C=N/Nc1ccnc2ccc(C(F)(F)F)cc12 | 100% | 36% | 6%
CN(C)CCOc1cc(NC(=O)Nc2ccc(Cl)cc2C(F)(F)F)ccc1I | 96% | 16% | 0%
COc1ccc(-c2cc(NCc3ccc(-n4ccnc4)cc3)nc(Nc3ccccc3)n2)cc1 | 100% | 79% | 8%
Cc1ccc(NC(=O)Nc2ccc(Cl)c(C(F)(F)F)c2)cc1-c1ccc(C(=O)Nc2ccncc2)cc1 | 99% | 99% | 77%
Cc1cccc(CNc2nccc3[nH]c4ccccc4c23)c1.O=C(O)C(F)(F)F | 92% | 51% | 14%
COc1ccc(CCNCCCCCCNCCc2ccc(-c3ccccc3)cc2)cc1OC.Cl | 99% | 35% | 100%
CCOc1cc(C(=O)NCCN(C(C)C)C(C)C)ccc1-c1nc2cc(Cl)ccc2[nH]1 | 100% | 90% | 4%
CCOC(=O)c1ccc(OCCOc2ccccc2)cc1 | 99% | 0% | 63%
O=C(Nc1cccc(CN2CCCN(Cc3cccc(Cl)c3)CC2)c1)c1ccc(-c2ccccc2)cc1.O=C(O)C(F)(F)F | 86% | 14% | 44%
CC1CN(Cc2ccccc2)CCN1c1ccc(NC(=O)c2ccc(F)cc2)cc1.O=C(O)C(F)(F)F (stereo unspecified) | 87% | 89% | 0%
COc1cccc(C(=O)Nc2nc3c(s2)CCN(Cc2ccccc2N2CCNCC2)CC3)c1.O=C(O)C(F)(F)F | 89% | 11% | 7%
COc1c(Br)cc(Br)cc1C(C)=O | 95% | 0% | 3%
COc1cc(C(=O)NC2CC(C)(C)N(C)C(C)(C)C2)ccc1-c1cc2cc(Cl)c(Cl)cc2[nH]1 | 89% | 36% | 65%
O=C(O)c1ccc(NC(=O)C2CC(=O)N(Cc3ccc(Cl)cc3)C(=Nc3ccc(Cl)cc3)S2)cc1 (stereo unspecified) | 99% | 95% | 0%

Compound | Inhibition (Plasmodium falciparum [1]) | Inhibition (Plasmodium falciparum [2]) | Inhibition (HepG2)
CCCC(CCC)n1ccc2c3c(N)nc(N)nc3ccc21.Cl | 98% | 97% | 66%
COc1ccccc1N1CCN(C(C(=O)NCc2ccc3c(c2)OCO3)c2ccc3c(c2)OCCCO3)CC1 (stereo unspecified) | 88% | 13% | 15%
CC1CN(c2cc(=O)n(Cc3cccc(NC(=O)Nc4ccc(-c5ccccc5)cc4)c3)cn2)CC(C)N1.O=C(O)C(F)(F)F (stereo unspecified) | 100% | 63% | 2%
Cl.O=C(Nc1ccc(C(=O)OCC2CCCN3CCCCC23)cc1)c1ccc([N+](=O)[O-])cc1 (stereo unspecified) | 95% | 25% | 5%
COc1ccc2nccc(N3CCC(NCCNCc4ccc5c(n4)NC(=O)CS5)C3)c2n1.Cl (stereo unspecified) | 100% | 5% | 0%
CCCOc1ccc(CCNCCCCNCCc2ccc(OCCC)c3ccccc23)c2ccccc12.CS(=O)(=O)O | 93% | 52% | 100%
O=C(/C=C/c1ccccc1)N1CCOC(CCN2CCC(c3ccccc3)CC2)(c2ccc(Cl)c(Cl)c2)C1 (stereo unspecified) | 89% | 63% | 4%
Cn1c(=O)c2cc(C(=O)NCCCN3CCCCCC3)sc2c2ccccc21 | 99% | 99% | 32%
COc1ccc2nccc([C@@H](O)CN3CCC(NCc4ccc(OC)c(NC=O)c4)CC3)c2c1 | 97% | 0% | 0%
CC1(C)[C@H]2CC[C@@H](CNc3nc(NCC(=O)Nc4ccc5ccccc5c4)nc(N4CCC(N5CCCC5)CC4)n3)[C@@H]1C2 | 93% | 20% | 6%
C[C@H](CNc1ccnc(Nc2ccc3[nH]c(=O)[nH]c3c2)n1)c1ccccc1.O=CO | 100% | 0% | 61%
Cc1onc(-c2ccccc2)c1C(=O)Nc1nc(-c2ccccn2)nc2ccsc12 | 97% | 78% | 23%
CCN1CCN(CCNc2c3ccccc3nc3ccccc23)CC1.Cl | 93% | 8% | 45%
CCN(c1ccccc1)S(=O)(=O)c1ccc(OC)c(NC(=O)c2cccc(C(F)(F)F)c2)c1 | 90% | 70% | 9%
CCN(CC)c1ccc(C(c2ccc(N(CC)CC)cc2)c2cccc([N+](=O)[O-])c2)cc1 | 91% | 68% | 39%
Cl.O=C(N[C@@H](Cc1ccccc1)[C@H](O)CNC1CCCc2ccccc21)c1cc(C2CCCC2)cc(N2CCCC2=O)c1 (stereo partly specified) | 97% | 99% | 31%
COc1ccc(CN(C)CCCOc2ccc(NC(=O)c3cccc4c(=O)c5cccc(C)c5[nH]c34)cc2)cc1OC | 96% | 62% | 3%
CC(C)[C@H](NC(=O)c1ccc(O)c(-c2cccc(C(F)(F)F)c2)c1)C(=O)NC1CCCc2ccccc21 (stereo partly specified) | 82% | 25% | 2%
